Common to all, as to format: functional
The target in experiment [1] is Solute carrier family 2, facilitated glucose transporter member 1 (Homo sapiens) (UniProt P11166). In words: ST_JUDE_LEISH: Cytotoxicity at 2uM final concentration against transgenic Leishmania Mexicana promastigotes LmGLUT1 that are glucose transport deficient and complemented with the human glucose transporter GLUT1. Activity is measured by DNA content using SYBR green in vitro.

Experiment [2] addresses Hexose transporter 1 (Plasmodium falciparum) (UniProt O97467). Description: ST_JUDE_LEISH: Cytotoxicity at 2uM final concentration against transgenic Leishmania Mexicana promastigotes LmPfHT that are glucose transport deficient and complemented with the Plasmodium falciparum hexose transporter. Activity is measured by DNA content using SYBR green in vitro.
Experiment [3] concerns the target Glucose transporter (Leishmania mexicana) (UniProt O61059). Description: ST_JUDE_LEISH: Cytotoxicity at 2uM final concentration against transgenic Leishmania Mexicana promastigotes LmGT2 that are glucose transport deficient and complemented with the L. Mexicana glucose transporter 2. Activity is measured by DNA content using SYBR green in vitro.

Sequence of Solute carrier family 2, facilitated glucose transporter member 1 (Homo sapiens) (P11166 whole entry): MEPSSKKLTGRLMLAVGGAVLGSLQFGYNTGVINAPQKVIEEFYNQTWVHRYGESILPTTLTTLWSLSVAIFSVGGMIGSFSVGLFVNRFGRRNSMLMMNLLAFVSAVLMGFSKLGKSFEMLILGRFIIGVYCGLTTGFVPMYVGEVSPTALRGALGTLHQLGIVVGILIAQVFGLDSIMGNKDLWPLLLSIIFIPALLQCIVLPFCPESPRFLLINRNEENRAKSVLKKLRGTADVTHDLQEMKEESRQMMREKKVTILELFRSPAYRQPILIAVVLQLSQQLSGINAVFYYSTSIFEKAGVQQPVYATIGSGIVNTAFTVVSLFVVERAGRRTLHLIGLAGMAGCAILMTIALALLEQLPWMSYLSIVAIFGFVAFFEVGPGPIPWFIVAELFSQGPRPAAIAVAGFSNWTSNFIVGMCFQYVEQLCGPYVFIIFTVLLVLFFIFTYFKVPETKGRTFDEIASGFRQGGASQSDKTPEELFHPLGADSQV

Take `COc1ccc(NC2=C(c3ccccc3)C(=O)c3ccccc32)cn1`: the inhibition in experiment [1] came out at 7.83%; in experiment [2], 4.66%; in experiment [3], 3.49%.
In the case of `COc1ccc(-c2nnc(Sc3ccc(C#N)c([N+](=O)[O-])c3)n2CC(C)C)cc1`, the inhibition turned out to be 0.96% in experiment [1], 3.46% in experiment [2] and 1.92% in experiment [3].
As to `CCCCCC(C)C(C)c1cc(O)c2c(c1)OC(C)(C)CC2(O)c1ccccn1` (stereo unspecified), the inhibition in experiment [1] was found to be 1.35%; in experiment [2] it was 2.79%; in experiment [3], 3.05%.
As to `COc1ccc(NC(=O)[C@H](CC(C)C)Nc2cc(C)nc(NCCOc3ccccc3)n2)cc1`, the values for the inhibition in experiment [1], in experiment [2] and in experiment [3] were 1.07%, 2.71% and -0.23%, respectively.
For `O=C(N[C@@H](CC1CCCCC1)C(=O)NCCN1CCCC1)c1ccc(O)c(-c2cccc(C(F)(F)F)c2)c1`, in that order: -0.44%, -0.43% and 0.16%.
Turning to `COc1ccc2nccc([C@@H](O)CN3CCC(NC(=O)c4ccc(CN5CCN(c6cccc(C)c6)CC5C)cc4)CC3)c2c1` (stereo partly specified), the inhibition was 4.12% in experiment [1], 1.46% in experiment [2] and -3.5% in experiment [3].
For the molecule `CCCN(CCC)C(=S)N/N=C1/C(=O)Nc2ccccc21`, the values for the inhibition in experiment [1], in experiment [2] and in experiment [3] were 0.67%, -0.6% and -4.34%, respectively.
For the molecule `CCN(CC)CCNC(=O)c1ccc(NC(=O)c2ccc(-c3cc(NC(=O)CC4CCCC4)ccc3C)cc2)cc1`, the inhibition in experiment [1] was 2.1%; in experiment [2], 1.64%; in experiment [3] it was 2.4%.
For `c1ccc2ncc(CNCCCCCCCCNCc3cnc4ccccc4c3)cc2c1`, in that order: -0.67%, -0.08% and 0.09%.
On to `CCOc1cc(C(=O)Nc2ccc(-c3nc4ccccc4[nH]3)cc2)cc(OCC)c1OCC`, for which the results for the inhibition in experiment [1], in experiment [2] and in experiment [3] were 7.99%, 5.32% and 2.55%, respectively.
On the same counts, the results for `CC(C)N1CCC(N(Cc2ccc(-c3ccc(C(F)(F)F)cc3)cc2)C(=O)CCCn2c(CCc3cccc(F)c3F)nc(=O)c3ccccc32)CC1` are 5.92%, 3.92% and 6.72%.
`CC(O)C(C)(CO)NCc1ccc2c3c(cccc13)-c1ccccc1-2` (stereo unspecified): the inhibition stood at 15.7% in experiment [1], 11.2% in experiment [2] and 5.35% in experiment [3].
In the case of `O=C(NCc1cc2c(cc1Cl)OCO2)c1ccc(CNC2CCN(Cc3ccccc3)CC2)cc1`, the results for the inhibition in experiment [1], in experiment [2] and in experiment [3] were 0.15%, 0.96% and 0.48%, respectively.
For the molecule `CCc1cc(NC2CCN(C)CC2)nc(Nc2cccc(OC)c2)n1`, the inhibition in experiment [1] stood at 15%; in experiment [2], 10%; in experiment [3], 6.53%.
For the molecule `COc1cccc(C(=O)NCc2nnc(S)n2-c2ccc(Cl)c(Cl)c2)c1`, the inhibition in experiment [1] was -0.13%; in experiment [2], 0.68%; in experiment [3] it was -0.3%.
With `O=C(/C=C/c1ccc(Cl)c(Cl)c1)NCCCCCCN1CCCN(C(=O)Nc2ccc(F)c(F)c2)CC1`, the results for the inhibition in experiment [1], in experiment [2] and in experiment [3] were 0.72%, 0.44% and 2.39%, respectively.
As for `FC(F)(F)c1ccc2c(NCCc3ccccc3)ccnc2c1`, the inhibition in experiment [1] stood at 4.24%; in experiment [2] it was 5.12%; in experiment [3] it was 3.79%.
For the molecule `Cc1ccccc1C1CCN(C2CCC(NC(=O)c3ccc(-c4ccccc4F)o3)CC2)CC1` (stereo unspecified), the inhibition is 3.69% in experiment [1], 2.49% in experiment [2] and 1.85% in experiment [3].
For `Cn1nc(-c2ccc(CN[C@@H]3CCc4ccc(O)cc43)cc2)c2cnc(NC3CCCC3)nc21`, in that order: 0.66%, -1.03% and -0.55%.
With `CCc1cn2c3c(cc(C(=O)N[C@@H](Cc4ccccc4)[C@H](O)CNCc4cccc(C)c4)cc13)N(C)S(=O)(=O)CC2`, the inhibition in experiment [1] was found to be 1.35%; in experiment [2], 0.76%; in experiment [3], 2.29%.
In the case of `COc1cc(Nc2nccc(N3CCC(NC(=O)c4cccc(C#N)c4)C3)n2)cc(OC)c1OC` (stereo unspecified), the inhibition was 1.3% in experiment [1], 1.35% in experiment [2] and 0.79% in experiment [3].
For `O=C(Nc1cccc(-c2ccc(-c3nc4cc(F)ccc4[nH]3)cc2)c1)c1ccncc1`, in that order: 4.46%, 2.3% and 2.96%.
Consider `COc1ccc(Nc2nc(NCc3ccco3)c3ccccc3n2)cc1`, for which the inhibition came to 25.5% in experiment [1], 20% in experiment [2] and 12.1% in experiment [3].
With `O=C(Cn1cc(C=C2SC(=NC3CCCC3)N(C3CCCC3)C2=O)c2ccccc21)N1CCCC1`, the inhibition was determined as 4.24% in experiment [1], 1.46% in experiment [2] and 0.81% in experiment [3].
Turning to `Cc1cc(CNCCCCCNCc2cccc([N+](=O)[O-])c2)ccc1O`, the inhibition in experiment [1] turned out to be 1.94%; in experiment [2], 1.39%; in experiment [3] it was 1.29%.
In the case of `COc1cc(NC(=O)C(c2ccc(Cl)cc2)C(C)C)cc(OC)c1` (stereo unspecified), the inhibition in experiment [1] worked out at 2.88%; in experiment [2], 2.55%; in experiment [3], 1.33%.
As to `c1ccc2c(Nc3ccc(OCCOCCOc4ccc(Nc5c6ccccc6nc6ccccc56)cc4)cc3)c3ccccc3nc2c1`, the inhibition in experiment [1] is -2.9%; in experiment [2], -1.87%; in experiment [3], 4.94%.
With `CCCCC#Cc1cnc2nc(N)[nH]c(=O)c2n1`, the inhibition in experiment [1] was determined as 1.66%; in experiment [2], 1.03%; in experiment [3] it was 0.91%.
As to `CC(=O)Nc1ccc(OCCCN(Cc2ccccc2OC(F)(F)F)c2ccc(C(F)(F)F)c(C#N)c2)c(Cl)c1`, the figures for the inhibition in experiment [1], in experiment [2] and in experiment [3] were 2.37%, -1.13% and 1.86%, respectively.
For `Cc1[nH]c(-c2ccc(F)cc2)cc1C(=O)NC1CCN(Cc2ccccc2)CC1`, in that order: 1.59%, 3.23% and -0.98%.
In the case of `CN(C)CC(=O)NCC(NCCCNc1cc(=O)c2ccccc2[nH]1)c1cc(Br)cc(Br)c1` (stereo unspecified), the values for the inhibition in experiment [1], in experiment [2] and in experiment [3] were 5.5%, 5.13% and 5.64%, respectively.
For the molecule `Cc1cc(N[C@@H](Cc2ccccc2)C(=O)NCCCOC(C)C)nc(NCC2CCCCC2)n1`, the inhibition turned out to be 11.7% in experiment [1], 11.7% in experiment [2] and 8.28% in experiment [3].

For orientation: inhibition means the relative decrease from the control value, in per cent.
